Experimental data as given in PubChem BioAssay (NCATS).
A number with no mark means an inactive call. How the calls were made is not given here.

tested on: HIV-1 nucleocapsid protein NCp7 (binding to TG oligonucleotide); experiment: HIV Nucleocapsid (AID 346); conditions: HIV-1 NC / fluorescein-TGTGTGTG probe, fluorescence polarization;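 further: potency is for inhibitors that block NC binding and lower polarization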
How it was run: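 Reagents dispensed (10 nM TG4xF, 100 nM HIV-1 NC), plates spun, compounds pin-transferred, then incubated 1 hr at room temperature before FP imaging. Buffer: Hepes pH 7.5, 250mM NaCl, 1uM ZnCl2, 100 uM TCEP, 5 mM 2-mercaptoethanol.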
Potency means the concentration at half of the fitted maximal effect.

SMILES	Potency
Cc1cnc(CNc2cc(-c3ccccc3Cl)ncn2)cn1	> 20 µM
O=c1c(-c2ccccc2)nc2cnc(Oc3cccc(Cl)c3)nc2n1C1CC1	> 20 µM
O=S(=O)(c1ccccc1)N1CCC2(CC1)CN(c1ncccn1)C2	> 20 µM
Cn1c(=O)c(-c2ccc(F)c(F)c2)nc2cncnc21	> 4 µM
O=C(c1cc(C(F)(F)F)cc(C(F)(F)F)c1)N1CCC2(CC1)CCN(c1ccncc1)CC2	> 20 µM
Cn1c(=O)c(-c2ccccc2)nc2cnc(OCc3ccccc3)nc21	> 20 µM
CS(=O)(=O)N1CCC[C@@]2(CCN(C(c3ccccc3)c3ccccc3)C2)C1	> 20 µM
CCNc1ncc2nc(-c3cc(F)cc(F)c3)c(=O)n(-c3ccccc3)c2n1	> 4 µM
COc1ccccc1-c1nccc(N2CCN(C)CC2)n1	> 20 µM
CN(Cc1ccco1)c1ncnc2ccc(-c3ccccc3Cl)cc12	> 20 µM
Cn1c(=O)c(-c2ccc(Cl)cc2)nc2cnc(Oc3cccc(Cl)c3)nc21	> 20 µM
O=C(c1csnn1)N1CCC[C@@]2(CCN(Cc3cc(C(F)(F)F)cc(C(F)(F)F)c3)C2)C1	> 20 µM
COC(=O)N1CCC2(CC1)CN(c1ccncc1)C2	> 20 µM
Clc1ccccc1-c1nccc(NCc2cccs2)n1	> 20 µM
COc1ccc2[nH]cc(CCNc3ncnc4ccc(-c5ccccc5OC)cc34)c2c1	> 20 µM
COc1cccc(Nc2ncc3nc(-c4ccccc4)c(=O)n(C4CC4)c3n2)c1	> 20 µM
O=C(Oc1ccccc1)N1CCC2(CCCN(c3ccc(-c4ccccc4)cc3)C2)CC1	> 20 µM
COc1cccc(-c2ccc3ncnc(NCc4cccnc4)c3c2)c1	> 20 µM
CN(C)c1ccc(-c2nc(-n3ccnc3)c3ccccc3n2)cc1	> 20 µM
COc1ccccc1-c1cncnc1NCCNC(C)=O	> 20 µM

SMILES	Potency
N#Cc1cccc(NC(=O)N2CC[C@@]3(CCCN(C(=O)c4ccncc4)C3)C2)c1	> 20 µM
COc1ccc(-n2c(=O)c(C)nc3cnc(Oc4ccccc4)nc32)cc1	> 20 µM
CN1CCN(c2ncc3nc(CCc4ccccc4)c(=O)n(Cc4ccc(F)cc4)c3n2)CC1	> 20 µM
Cn1cccc1C(=O)N1CCC[C@@]2(CCN(c3ccccn3)C2)C1	> 20 µM
CN1CCN(c2ncc3nc(-c4cn(C)c5ccccc45)c(=O)n(CCC#N)c3n2)CC1	> 20 µM
CN(C)C(=O)c1ccc(-c2nc(NCc3cccs3)c3ccccc3n2)cc1	> 20 µM
CN1CC[C@@]2(CCCN(C(=O)c3cccn3C)C2)C1	> 20 µM
Cc1noc(C)c1-c1cncnc1-n1ccnc1	> 20 µM
COc1cccc(-c2nc(NC3CCNCC3)c3ccccc3n2)c1	> 20 µM
CNc1cc(-c2ccccc2CN(C)C)ncn1	> 20 µM
COc1ncc2nc(CCc3ccccc3)c(=O)n(C3CC3)c2n1	> 20 µM
COc1cccc(-c2nc(N3CCNCC3)c3ccccc3n2)c1	> 20 µM
Cc1nc2cncnc2n(Cc2ccccc2)c1=O	> 20 µM
COCC(=O)N1CCC[C@@]2(CCN(Cc3ccc(C#N)cc3)C2)C1	> 20 µM
COc1ccc(CNc2ncncc2-c2ccc(C(=O)N(C)C)cc2)c(OC)c1	> 20 µM
Cc1noc(C)c1-c1ccc2ncnc(NCc3cccnc3)c2c1	> 20 µM
COc1ncc2nc(-c3cccs3)c(=O)n(C)c2n1	> 20 µM
COc1ccc(Oc2ncc3nc(-c4ccc(Cl)cc4)c(=O)n(C)c3n2)cc1	> 20 µM
CC(C)NC(=O)N1CCCC2(CCN(S(=O)(=O)c3ccccc3)CC2)C1	> 4 µM
Cc1cccc(CNc2cc(-c3ccc(C(=O)N(C)C)cc3)ncn2)c1	> 20 µM
